Drawing on PubChem BioAssay (EPA / NIEHS), this text covers outcome and AC50 for 6 compounds.

A short description of assay [1]: APR_HepG2_NuclearSize_72hr: Apredica 72-hour HepG2 Assay for Nuclear Size (AID 2282925). The note with it: high-content imaging, actives raise or lower the signal. The gist of the method: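 HepG2; cpd 0.39–200 uM, 10 conc, duplicate; 72 h; DMSO 0.5% v/v; fix 3.7% formaldehyde 30 min RT; Triton permeabilization; Hoechst 2 ug/mL; HCS imaging 20x; nuclear diameter; gain/loss fit vs DMSO.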

The nature of assay [2]: ATG_CRE_CIS: Attagene CIS-FACTORIAL HepG2 Assay for human cAMP Responsive Element (CRE) binding protein 3 (AID 2282926). The note with it: HepG2 CRE cis-reporter, Attagene multiplexed mRNA; actives raise or lower the signal. The procedure, abridged: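 We dosed HepG2 cells bearing multiple cis-promoter reporter units for 24 h and measured reporter mRNA by RT-PCR with capillary electrophoresis detection. Bidirectional concentration-response fitting used DMSO as negative control.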

The target in assay [3] is CCAAT/enhancer-binding protein beta (Homo sapiens) (UniProt P17676). Kind of assay: ATG_C_EBP_CIS: Attagene CIS-FACTORIAL HepG2 Assay for human CCAAT/Enhancer Binding Protein (C/EBP) beta (AID 2282927). The note with it: HepG2 Attagene cis-factorial transcription factor reporter; actives raise or lower the signal. The gist of the method:
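Changes in reporter mRNA, rather than exogenous chimeric receptor activity, reflect native C/EBP signalling in transfected HepG2 cells dosed for 24 h; transcripts are detected by RT-PCR and capillary electrophoresis.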

Assay [4] in a line: ATG_CMV_CIS: Attagene CIS-FACTORIAL HepG2 Assay for human CMV (Internal Marker) (AID 2282928).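 Further: endpoint acts as a background internal control marker rather than a target.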 The note with it: HepG2 CMV promoter reporter, transcription factor profiling; actives raise or lower the signal. The gist of the method:
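CMV internal-marker background readout in transiently transfected HepG2 cells bearing cis-regulated reporter units. Reporter mRNA is measured 24 h after dosing by RT-PCR and capillary electrophoresis, with bidirectional fitting against DMSO.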

Assay [5] is described as follows: ATG_DR4_LXR_CIS: Attagene CIS-FACTORIAL HepG2 Assay for human Liver X Receptor (LXR), DR4 submotif (AID 2282929). The note with it: HepG2 Attagene DR4 cis-reporter, mRNA transcription; actives raise or lower the signal. The procedure, abridged:
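HepG2, transient MRTU transfection, cis-element (DR4) promoter; 24 h compound exposure; total RNA → oligo(dT) RT → PCR → 6-FAM primer extension → HpaI cut → CE. Gain/loss vs DMSO, bidirectional fit.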

The target in assay [6] is Aryl hydrocarbon receptor (Homo sapiens) (UniProt P35869). Description: ATG_Ahr_CIS: Attagene CIS-FACTORIAL HepG2 Assay for human Aryl Hydrocarbon Receptor (Ahr) (AID 2282930). The note with it: HepG2 AhR cis-factorial reporter transcription; actives raise or lower the signal. The procedure, abridged: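 HepG2, transient MRTU (cis) transfection, 24 h exposure. RNA → cDNA → PCR → 6-FAM primer extension → HpaI 2 h 37 C → CE. Fit: bidirectional, DMSO baseline.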
Chain of Aryl hydrocarbon receptor (Homo sapiens) (P35869 whole entry, looked up): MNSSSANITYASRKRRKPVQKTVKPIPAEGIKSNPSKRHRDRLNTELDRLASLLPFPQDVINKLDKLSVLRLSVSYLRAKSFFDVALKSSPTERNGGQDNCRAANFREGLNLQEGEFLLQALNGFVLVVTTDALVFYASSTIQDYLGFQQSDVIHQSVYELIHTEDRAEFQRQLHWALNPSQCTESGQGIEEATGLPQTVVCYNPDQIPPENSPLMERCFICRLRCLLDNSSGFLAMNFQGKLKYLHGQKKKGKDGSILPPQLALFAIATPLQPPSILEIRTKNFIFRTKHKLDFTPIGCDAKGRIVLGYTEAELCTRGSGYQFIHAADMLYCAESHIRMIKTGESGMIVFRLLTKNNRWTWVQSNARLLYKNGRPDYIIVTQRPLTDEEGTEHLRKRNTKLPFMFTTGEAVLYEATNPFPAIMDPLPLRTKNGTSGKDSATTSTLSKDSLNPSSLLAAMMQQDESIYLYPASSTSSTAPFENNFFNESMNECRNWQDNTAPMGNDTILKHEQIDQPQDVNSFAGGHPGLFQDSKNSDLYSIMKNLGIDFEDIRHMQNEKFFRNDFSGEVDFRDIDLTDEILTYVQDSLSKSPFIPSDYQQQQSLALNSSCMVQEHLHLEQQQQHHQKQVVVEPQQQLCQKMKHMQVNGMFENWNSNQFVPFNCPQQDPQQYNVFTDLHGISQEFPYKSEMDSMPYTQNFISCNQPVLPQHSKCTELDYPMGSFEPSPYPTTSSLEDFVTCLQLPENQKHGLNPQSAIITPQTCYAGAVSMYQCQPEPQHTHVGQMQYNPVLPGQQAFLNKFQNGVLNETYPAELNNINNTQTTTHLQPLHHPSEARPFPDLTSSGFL

The nature of assay [7]: ATG_AP_2_CIS: Attagene CIS-FACTORIAL HepG2 Assay for human Activator Protein 2 (AP-2) (AID 2282932). The note with it: HepG2 AP-2 cis-reporter, Attagene transcription factor profiling; actives raise or lower the signal. The procedure, abridged: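 HepG2, transient MRTU transfection, cis-regulated reporters; 24 h compound exposure; RNA isolated, RT-PCR, 6-FAM labelling, HpaI digest, CE fluorescence. DMSO = negative control/baseline, bidirectional fit.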

Assay [8] can be described thus: ATG_BRE_CIS: Attagene CIS-FACTORIAL HepG2 Assay for human Bone Morphogenetic Protein (BMP) Response Element (BRE) (AID 2282933). The note with it: HepG2 BMP response element reporter, Attagene transcription factor profiling; actives raise or lower the signal. The procedure, abridged: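 A HepG2 multiplex reporter system measured inducible reporter mRNA 24 h post-dosing. Detection: RT-PCR, 6-FAM primer extension, HpaI digestion, capillary electrophoresis. Activity fitted bidirectionally relative to DMSO.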

Assay [9] deals with Retinoic acid receptor alpha (Homo sapiens) (UniProt P10276). Description: ATG_DR5_RAR_CIS: Attagene CIS-FACTORIAL HepG2 Assay for human Retinoic Acid Receptor Alpha (RARE), DR5 submotif (AID 2282934). As to conditions: HepG2 Attagene cis-factorial RARE DR5 reporter, mRNA; actives raise or lower the signal. The procedure, abridged:
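HepG2, transient cis-reporter transfection, 24 h exposure. mRNA readout: RT-PCR, FAM label, HpaI cut, capillary electrophoresis. DMSO baseline, gain/loss fitting.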

For assay [10], the target named is Transcription factor E2F1 (Homo sapiens) (UniProt Q01094). Kind of assay: ATG_E2F_CIS: Attagene CIS-FACTORIAL HepG2 Assay for human E2F Transcription Factor 1 (AID 2282935). As to conditions: HepG2 Attagene cis-reporter, E2F reporter RNA transcripts; actives raise or lower the signal. The procedure, abridged:
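Cis-element reporter mRNA induction in transiently transfected HepG2, 24 h exposure. Activity fitted in both directions relative to DMSO negative control.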

Assay [11] can be described thus: ATG_E_Box_CIS: Attagene CIS-FACTORIAL HepG2 Assay for human Enhancer Box (E-box) (AID 2282936). As to conditions: HepG2 E-box cis-reporter transcription, actives raise or lower the signal. The gist of the method:
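Cells: HepG2 (human liver), transient MRTU transfection. Exposure 24 h. RNA → oligo(dT) RT → PCR → 6-FAM label → HpaI → CE. Activity fitted both directions relative to DMSO.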

Assay [12] in a line: ATG_M_61_CIS: Attagene CIS-FACTORIAL HepG2 Assay for M61 Transcription Factor (Internal Marker) (AID 2282937). As to conditions: HepG2 Attagene CIS-FACTORIAL M61 internal marker reporter; actives raise or lower the signal. The gist of the method: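 Human liver HepG2, transient MRTU transfection (cis promoter elements), 24 h compound. Total RNA → oligo(dT) RT → PCR → FAM label → HpaI → CE. Internal background marker; bidirectional fitting, DMSO = baseline.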

A short description of assay [13]: ATG_M_19_CIS: Attagene CIS-FACTORIAL HepG2 Assay for M19 Transcription Factor (Internal Marker) (AID 2282939). As to conditions: HepG2 Attagene CIS-FACTORIAL M19 internal marker reporter; actives raise or lower the signal. The procedure, abridged: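 Chemical-treated HepG2 (24 h) with MRTU constructs; reporter transcripts detected by fluorescent RT-PCR fragment analysis on capillary electrophoresis. Internal background marker, DMSO as baseline.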

Assay [14] is described as follows: ATG_ERE_CIS: Attagene CIS-FACTORIAL HepG2 Assay for Estrogen Response Element (ERE) (AID 2282940). As to conditions: HepG2 ERE cis-reporter, Attagene RNA transcript; actives raise or lower the signal. The procedure, abridged:
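Human liver cells (HepG2) bearing transiently transfected, promoter-regulated reporter units were exposed 24 h. Reporter mRNA induction was detected by capillary electrophoresis of labelled RT-PCR products and fitted bidirectionally to DMSO.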

Assay [15] can be described thus: ATG_Ets_CIS: Attagene CIS-FACTORIAL HepG2 Assay for human Erythroblast Transformation Specific (ETS) (AID 2282941). The note with it: HepG2 ETS cis-reporter transcription, actives raise or lower the signal. The procedure, abridged: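 HepG2 cells transfected with multiple cis-regulated reporter units measuring endogenous ETS-driven transcription, 24 h after dosing. Reporter mRNA quantified by RT-PCR with capillary electrophoresis; bidirectional fit relative to DMSO.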

The target in assay [16] is Hepatocyte nuclear factor 3-beta (Homo sapiens) (UniProt Q9Y261). Description: ATG_FoxA2_CIS: Attagene CIS-FACTORIAL HepG2 Assay for human Forkhead box A2 (FOXA2) (AID 2282942). As to conditions: HepG2 cis-reporter transcription factor activity, 24 h; actives raise or lower the signal. The procedure, abridged: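 Transient MRTU transfection of HepG2 liver cells; 24 h treatment; total RNA → oligo(dT) RT → PCR → FAM primer extension → HpaI cut → CE. Bidirectional fit vs DMSO.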
Chain of Hepatocyte nuclear factor 3-beta (Homo sapiens) (Q9Y261 whole entry, looked up): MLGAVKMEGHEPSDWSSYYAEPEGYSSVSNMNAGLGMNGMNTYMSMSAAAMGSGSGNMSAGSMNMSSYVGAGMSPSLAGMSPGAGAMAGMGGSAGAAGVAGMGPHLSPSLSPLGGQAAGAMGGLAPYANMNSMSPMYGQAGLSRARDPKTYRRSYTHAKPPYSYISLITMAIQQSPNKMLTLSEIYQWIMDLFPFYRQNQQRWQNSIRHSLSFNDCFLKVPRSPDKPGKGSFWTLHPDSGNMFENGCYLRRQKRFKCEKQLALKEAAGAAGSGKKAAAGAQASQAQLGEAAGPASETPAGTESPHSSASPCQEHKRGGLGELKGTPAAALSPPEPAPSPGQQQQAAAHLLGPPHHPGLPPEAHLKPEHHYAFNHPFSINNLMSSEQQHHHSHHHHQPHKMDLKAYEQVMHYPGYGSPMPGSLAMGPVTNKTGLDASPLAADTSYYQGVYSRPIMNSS

Assay [17] can be described thus: ATG_FoxO_CIS: Attagene CIS-FACTORIAL HepG2 Assay for human Forkhead box O (FoxO) (AID 2282943). The note with it: HepG2 Attagene cis-reporter, FoxO element, mRNA; actives raise or lower the signal. The gist of the method:
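Human hepatoma HepG2 cells carry transiently introduced reporter transcription units controlled by cis promoter elements. Chemical treatment lasted 24 h, and mRNA signal was compared with DMSO.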

Assay [18] is described as follows: ATG_EGR_CIS: Attagene CIS-FACTORIAL HepG2 Assay for human Early Growth Response 1 (EGR1) (AID 2282938). As to conditions: HepG2 Attagene CIS-FACTORIAL EGR reporter mRNA; actives raise or lower the signal. The gist of the method: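 Transient transfection of human HepG2 with multiple cis-regulated reporter units, chemical exposure 24 h, total RNA isolated. Reverse transcription, PCR, fluorescent labelling and capillary electrophoresis quantify reporter transcripts; activity fitted bidirectionally against DMSO.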

The nature of assay [19]: ATG_GATA_CIS: Attagene CIS-FACTORIAL HepG2 Assay for human GATA Binding Protein (AID 2282944). As to conditions: HepG2 GATA cis-element reporter, Attagene multiplex mRNA; actives raise or lower the signal. The gist of the method: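 Transfected cis-reporter HepG2 cells were treated with chemicals for 24 hours. Total RNA was then converted to cDNA, amplified with reporter-specific primers and analysed by fluorescent capillary electrophoresis, using DMSO-treated wells as baseline.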

Structures are written as SMILES. More than one record can exist for a structure, and the calls need not agree. Activity calls are given as the source filed them. How the source made its calls: active means hit-call score of the fitted dose curve at least 0.9, where 1 is the maximum; inactive means score below 0.9.

Chain of Retinoic acid receptor alpha (Homo sapiens) (P10276 whole entry, looked up): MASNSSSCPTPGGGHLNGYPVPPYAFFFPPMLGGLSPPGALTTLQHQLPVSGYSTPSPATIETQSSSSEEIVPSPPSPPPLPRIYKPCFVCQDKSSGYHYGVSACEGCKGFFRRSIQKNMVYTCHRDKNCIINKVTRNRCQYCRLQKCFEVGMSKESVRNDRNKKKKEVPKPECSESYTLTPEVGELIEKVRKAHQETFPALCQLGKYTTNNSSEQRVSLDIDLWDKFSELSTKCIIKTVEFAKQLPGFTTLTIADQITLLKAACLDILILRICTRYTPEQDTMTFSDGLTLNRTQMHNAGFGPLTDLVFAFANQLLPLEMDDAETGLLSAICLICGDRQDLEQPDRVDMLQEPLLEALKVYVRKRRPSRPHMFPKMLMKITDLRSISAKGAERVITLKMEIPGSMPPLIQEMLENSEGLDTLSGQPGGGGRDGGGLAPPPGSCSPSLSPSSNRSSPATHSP
Chain of Transcription factor E2F1 (Homo sapiens) (Q01094 whole entry, looked up): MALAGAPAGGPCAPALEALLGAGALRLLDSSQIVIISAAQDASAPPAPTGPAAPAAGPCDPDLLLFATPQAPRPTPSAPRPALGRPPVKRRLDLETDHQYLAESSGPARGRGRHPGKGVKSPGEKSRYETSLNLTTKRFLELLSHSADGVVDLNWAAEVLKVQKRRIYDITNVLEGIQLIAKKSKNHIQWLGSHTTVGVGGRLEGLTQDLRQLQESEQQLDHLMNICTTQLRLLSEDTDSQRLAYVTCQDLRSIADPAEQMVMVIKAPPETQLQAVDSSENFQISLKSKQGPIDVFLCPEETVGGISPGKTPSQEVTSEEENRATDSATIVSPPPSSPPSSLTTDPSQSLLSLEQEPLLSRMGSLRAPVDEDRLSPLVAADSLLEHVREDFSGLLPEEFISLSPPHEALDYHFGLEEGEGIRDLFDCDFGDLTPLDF
Chain of CCAAT/enhancer-binding protein beta (Homo sapiens) (P17676 whole entry, looked up): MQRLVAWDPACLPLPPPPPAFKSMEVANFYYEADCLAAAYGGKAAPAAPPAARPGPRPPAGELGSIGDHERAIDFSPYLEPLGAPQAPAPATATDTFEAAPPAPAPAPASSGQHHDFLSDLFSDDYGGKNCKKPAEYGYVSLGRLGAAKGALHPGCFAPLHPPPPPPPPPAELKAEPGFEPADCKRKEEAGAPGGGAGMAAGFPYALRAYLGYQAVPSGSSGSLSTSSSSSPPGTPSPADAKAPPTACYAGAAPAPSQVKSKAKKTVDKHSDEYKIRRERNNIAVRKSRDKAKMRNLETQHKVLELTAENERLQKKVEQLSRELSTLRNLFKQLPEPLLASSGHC

For `COC(=O)c1cccc(C)c1S(=O)(=O)NC(=O)Nc1nc(OCC(F)(F)F)nc(N(C)C)n1`, the result in assay [1], in [2], in assay [3], in assay [4], in assay [5] and in assay [6] was inactive. For the same compound, the compound was classed as inactive in assay [7], in assay [8], in assay [9], in [10], in [11] and in assay [12]. Besides, the outcome in assay [13], in [14], in assay [15], in [16] and in assay [17] was inactive.

For the compound `CCCCOC(=O)C(C)Oc1ccc(Oc2ccc(C(F)(F)F)cn2)cc1` (stereo unspecified), the outcome in assay [1], in assay [2], in assay [3], in assay [4], in assay [5] and in assay [6] was inactive. Also, the outcome in [7], in assay [8], in assay [9], in assay [10], in assay [11] and in assay [12] was inactive. For the same compound, the call in assay [13], in [14], in assay [15], in [16] and in assay [17] was inactive.

As to `c1ccc(Nc2ccccc2)cc1`, the outcome in assay [1], in [2], in assay [3], in assay [4], in [5] and in assay [6] was inactive. The compound was classed as inactive in [7], in assay [8], in assay [9], in [10], in assay [11] and in [12]. The compound was classed as inactive in [18], in [13], in assay [15], in [16] and in [17]. Moreover, in assay [8], the AC50 – broadly, the concentration at which the activity in the assay is half-maximal – is 16.6 µM (active).

For `CSC(=O)c1cccc2nnsc12`, the compound was classed as inactive in assay [1], in assay [2], in assay [3], in [4], in [5] and in assay [6]. For the same compound, the compound was classed as inactive in assay [7], in [8], in assay [9], in assay [10], in assay [11] and in assay [12]. The compound was called inactive in assay [18], in assay [13], in assay [14], in assay [15], in assay [16] and in [17]. For the same compound, the result in assay [19] was inactive.

As for `CCC(O)=C1C(=O)CC(C(=O)O)CC1=O` (stereo unspecified), the call in [1], in assay [2], in assay [3], in assay [4], in assay [5] and in assay [6] was inactive. Also, the compound was classed as inactive in assay [7], in assay [8], in [9], in [10], in [11] and in assay [12]. Besides, the compound was classed as inactive in [18], in assay [13], in [14], in [15], in assay [16] and in assay [17].

In the case of `CC1(C)C(C=C(Cl)Cl)C1C(=O)OCc1cccc(Oc2ccccc2)c1` (stereo unspecified), the call in assay [1], in assay [2], in assay [3], in assay [4], in assay [6] and in assay [7] was inactive. The result in [8], in assay [10], in assay [11], in assay [12], in assay [18] and in [13] was inactive. Also, the compound was classed as inactive in assay [15], in assay [16] and in [17]. Besides, the figures for the AC50 in [5] and in assay [14] were 29.9 µM (active) and 21.3 µM (active), respectively.
